# Test results reported in PubChem BioAssay (NCI).
# Compounds without any hit were thinned out: in the full panel of roughly 79,000, 15% have a hit. Values without a mark were called inactive. Activity calls are given as the source filed them. Rule as the data show it: active = growth inhibition above about 70%; inactive = the rest.
# Tests used:
# [1] = NCI Yeast Anticancer Drug Screen. Data for the rad52 strain (AID 147);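 also: 0% = growth of vehicle-treated control cultures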; conditions: S. cerevisiae rad52 mutant growth inhibition, active compounds read high
# Method in brief: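 Yeast strain carrying a DNA damage repair alteration was exposed to test compounds. Growth inhibition was measured relative to vehicle-treated controls.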
# [2] = NCI Yeast Anticancer Drug Screen. Data for the wt1 strain (AID 149);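 also: 0% = growth of vehicle-treated wt1 cultures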; conditions: S. cerevisiae wt1 strain (SPY 50644) growth inhibition, active compounds read high
# Method in brief: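 wt1 strain grown with compound or vehicle; inhibition taken from the growth difference.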
# [3] = NCI Yeast Anticancer Drug Screen. Data for the rad50EPP+ strain (AID 151);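 also: 0% = growth of vehicle-treated control cultures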; conditions: S. cerevisiae rad50 mutant strain, active compounds read high
# Method in brief: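 Yeast strain carrying rad50 alteration (rad50EPP+) exposed to compounds; growth inhibition measured relative to vehicle-treated controls.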
# [4] = NCI Yeast Anticancer Drug Screen. Data for the rad50 strain (AID 155);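 also: 0% = growth of vehicle-only cultures of the same strain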; conditions: S. cerevisiae rad50 strain growth inhibition, active compounds read high
# Method in brief: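 DNA repair mutant yeast, compound exposure, growth read-out; inhibition is taken relative to vehicle.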
# [5] = NCI Yeast Anticancer Drug Screen. Data for the mec2-1 strain (AID 157); conditions: S. cerevisiae mec2-1 strain, active compounds read high
# Method in brief: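 mec2-1 yeast strain, carrying an alteration in DNA damage repair or cell cycle control, was exposed to compounds; growth inhibition was measured relative to vehicle-treated controls.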
# [6] = NCI Yeast Anticancer Drug Screen. Data for the rad14 strain (AID 159);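 also: 0% = growth of vehicle-treated control cultures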; conditions: S. cerevisiae rad14 strain growth inhibition, active compounds read high
# Method in brief: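 DNA repair-defective yeast, compound-exposed; % growth inhibition derived by comparison with vehicle-treated controls.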
# [7] = NCI Yeast Anticancer Drug Screen. Data for the sgs1 mgt1 strain (AID 161);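 also: 0% = growth of cultures given vehicle only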; conditions: S. cerevisiae sgs1 mgt1 strain, active compounds read high
# Method in brief: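 Percent growth inhibition was derived by comparing compound-exposed mutant yeast with vehicle-exposed cultures. The strain carries alterations in DNA damage repair.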
# [8] = NCI Yeast Anticancer Drug Screen. Data for the CLN2oe strain (AID 163);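 also: 0% = growth of vehicle-only control cultures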; conditions: S. cerevisiae CLN2oe strain, active compounds read high
# Method in brief: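 Yeast cells carrying a defined cell-cycle control alteration were exposed to test compounds. Growth inhibition was scored against vehicle-treated control cultures.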
# [9] = NCI Yeast Anticancer Drug Screen. Data for the cln2 rad14 strain (AID 165);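 also: 0% = growth equal to vehicle treated cultures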; conditions: S. cerevisiae cln2 rad14 strain, active compounds read high
# Method in brief: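 Yeast carrying cln2 and rad14 alterations (cell cycle control and DNA damage repair) were exposed to compounds. Growth inhibition was measured against vehicle-treated controls.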
# [10] = NCI Yeast Anticancer Drug Screen. Data for the bub3 strain (AID 167); conditions: S. cerevisiae bub3 mutant strain, active compounds read high
# Method in brief: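 In this screen, a yeast mutant lacking normal mitotic checkpoint function is challenged with compound. Relative growth versus vehicle gives the inhibition value.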
# [11] = NCI Yeast Anticancer Drug Screen. Data for the wt2 strain (AID 169);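 also: 0% = growth of vehicle-treated yeast cultures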; conditions: S. cerevisiae wt2 strain growth inhibition, active compounds read high
# Method in brief: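 Yeast cells were exposed to test compounds, and growth inhibition was measured relative to vehicle-treated controls.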
# [12] = NCI Yeast Anticancer Drug Screen. Data for the mlh1 strain (AID 171);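 also: 0% = growth of vehicle-treated control cultures of the same strain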; conditions: S. cerevisiae mlh1 strain growth inhibition, active compounds read high
# Method in brief: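 Yeast carrying a defined genetic alteration in DNA damage repair or cell cycle control were exposed to test compounds. Growth inhibition was measured relative to vehicle-treated controls.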
# [13] = NCI Yeast Anticancer Drug Screen. Data for the mlh1 rad18 strain (AID 175); conditions: S. cerevisiae mlh1 rad18 strain growth inhibition, active compounds read high
# Method in brief: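 Growth inhibition of the yeast strain was measured after compound exposure and expressed relative to vehicle-treated controls. The strain carries defined defects in DNA damage repair.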
# [14] = NCI Yeast Anticancer Drug Screen. Data for the rad18 strain (AID 177); conditions: S. cerevisiae rad18 mutant growth inhibition, active compounds read high
# Method in brief: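 Yeast carrying a defined DNA damage repair alteration were exposed to compounds. Growth inhibition was expressed relative to vehicle-treated controls.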
# [15] = at 5.0 µM (retest, dose inferred, filed as 0.5)
# [16] = at 50.0 µM (retest, dose inferred, filed as 5.0)
compound,measurement,setting,value
O=C(CSC(=S)N1CCCCC1)Nc1nc2c(s1)CCCC2,growth inhibition,[1]; at 1.2 µM,1%
same,growth inhibition,[1]; at 3.7 µM,6%
same,growth inhibition,[1]; at 11.0 µM,6%
same,growth inhibition,[1]; at 33.0 µM,41%
same,growth inhibition,[1]; at 100.0 µM,79% (active)
same,growth inhibition,[2]; at 1.2 µM,-9%
same,growth inhibition,[2]; at 3.7 µM,-11%
same,growth inhibition,[2]; at 11.0 µM,-13%
same,growth inhibition,[2]; at 33.0 µM,3%
same,growth inhibition,[2]; at 100.0 µM,79% (active)
same,growth inhibition,[3]; at 1.2 µM,21%
same,growth inhibition,[3]; at 3.7 µM,31%
same,growth inhibition,[3]; at 11.0 µM,38%
same,growth inhibition,[3]; at 33.0 µM,40%
same,growth inhibition,[3]; at 100.0 µM,41%
same,growth inhibition,[4]; at 1.2 µM,-11%
same,growth inhibition,[4]; at 3.7 µM,-2%
same,growth inhibition,[4]; [15],31%
same,growth inhibition,[4]; at 11.0 µM,-16%
same,growth inhibition,[4]; at 33.0 µM,26%
same,growth inhibition,[4]; [16],68%
same,growth inhibition,[4]; at 50.0 µM,74.3% (active)
same,growth inhibition,[4]; at 100.0 µM,83% (active)
same,growth inhibition,[5]; at 1.2 µM,7%
same,growth inhibition,[5]; at 3.7 µM,-9%
same,growth inhibition,[5]; [15],-4%
same,growth inhibition,[5]; at 11.0 µM,1%
same,growth inhibition,[5]; at 33.0 µM,1%
same,growth inhibition,[5]; [16],45%
same,growth inhibition,[5]; at 50.0 µM,56.6%
same,growth inhibition,[5]; at 100.0 µM,79% (active)
same,growth inhibition,[6]; at 1.2 µM,-9%
same,growth inhibition,[6]; at 3.7 µM,-14%
same,growth inhibition,[6]; at 11.0 µM,-6%
same,growth inhibition,[6]; at 33.0 µM,11%
same,growth inhibition,[6]; at 100.0 µM,73% (active)
same,growth inhibition,[7]; [15],17%
same,growth inhibition,[7]; [16],87% (active)
same,growth inhibition,[7]; at 50.0 µM,86% (active)
same,growth inhibition,[8]; at 1.2 µM,3%
same,growth inhibition,[8]; at 3.7 µM,-6%
same,growth inhibition,[8]; at 11.0 µM,-14%
same,growth inhibition,[8]; at 33.0 µM,0%
same,growth inhibition,[8]; at 100.0 µM,61%
same,growth inhibition,[9]; [15],11%
same,growth inhibition,[9]; [16],70% (active)
same,growth inhibition,[9]; at 50.0 µM,72.2% (active)
same,growth inhibition,[10]; at 1.2 µM,5%
same,growth inhibition,[10]; at 3.7 µM,-8%
same,growth inhibition,[10]; [15],45%
same,growth inhibition,[10]; at 11.0 µM,-4%
same,growth inhibition,[10]; at 33.0 µM,80% (active)
same,growth inhibition,[10]; [16],92% (active)
same,growth inhibition,[10]; at 50.0 µM,86.5% (active)
same,growth inhibition,[10]; at 100.0 µM,85% (active)
same,growth inhibition,[11]; at 1.2 µM,-7%
same,growth inhibition,[11]; at 3.7 µM,-3%
same,growth inhibition,[11]; at 11.0 µM,-2%
same,growth inhibition,[11]; at 33.0 µM,22%
same,growth inhibition,[11]; at 100.0 µM,88% (active)
same,growth inhibition,[12]; at 1.2 µM,24%
same,growth inhibition,[12]; at 3.7 µM,19%
same,growth inhibition,[12]; at 11.0 µM,14%
same,growth inhibition,[12]; at 33.0 µM,43%
same,growth inhibition,[12]; at 100.0 µM,84% (active)
same,growth inhibition,[13]; [15],16%
same,growth inhibition,[13]; [16],53%
same,growth inhibition,[13]; at 50.0 µM,78.6% (active)
same,growth inhibition,[14]; at 1.2 µM,27%
same,growth inhibition,[14]; at 3.7 µM,19%
same,growth inhibition,[14]; at 11.0 µM,25%
same,growth inhibition,[14]; at 33.0 µM,23%
same,growth inhibition,[14]; at 100.0 µM,76% (active)
